PubChem BioAssay (NCATS)
Records with an inconclusive call do not appear. Where a call stands in place of a potency, no number is given. A number with no mark means an inactive call. Calls of active or inactive are those of the source. The call rests on the fitted dose curve; in most records, active means well fitted inhibition curve with a large enough effect; inconclusive means small, poorly fitted or top-dose-only effect; inactive means flat fitted curve, though single readings scatter.

Target: Calcium and integrin-binding protein 1 (Homo sapiens) (UniProt Q99828)
Assay: Primary qHTS for Identification of Calcium Integrin Binding Protein 1 (CIB1) Competitor (AID 1508620); further: top concentration of the series differs between compounds
Settings: CIB1-GST / FITC-alphaIIb peptide fluorescence polarization; series mostly up to 114 µM
How it was run: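 Fluorescence polarization competition: GST-tagged CIB1 (1 uM final) preincubated with compound 15 min at room temperature, then FITC-labelled alphaIIb peptide (100 nM final) added. After 15 min at room temperature, polarization read at Ex 480/Em 540.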

Sequence of Calcium and integrin-binding protein 1 (Homo sapiens) (Q99828 whole entry, looked up): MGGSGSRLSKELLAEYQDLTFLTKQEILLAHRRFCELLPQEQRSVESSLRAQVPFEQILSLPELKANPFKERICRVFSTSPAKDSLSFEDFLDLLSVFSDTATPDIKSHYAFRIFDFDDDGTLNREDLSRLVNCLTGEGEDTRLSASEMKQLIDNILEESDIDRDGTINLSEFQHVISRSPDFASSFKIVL

Structure (SMILES)	Potency	activity change, negative = inhibition
COC(=O)/C=C/C12COC(C)(C)C1C(O)C(OC(C)=O)C1(C)C2CCC2(C)C(c3ccoc3)OC(=O)C3OC321 (configuration not stated)	inactive	
OC[C@H]1O[C@@H](Oc2cc(O)c3c(c2)O[C@@H](c2ccc(O)cc2)[C@H](O)C3)[C@H](O)[C@@H](O)[C@@H]1O	inactive	
O=C(/C=C/c1ccc(O)cc1)OC1[C@H](O)CC(O)(C(=O)O)C[C@H]1O (some centres not stated)	inactive	
CCn1c(=O)c(-c2ccn[nH]2)cc2c(C)nc(N)nc21	inactive	
COC1CC(O[C@H]2CC[C@@]3(C)C(CCC4C3[C@H](OC(C)=O)[C@@H](OC(=O)/C=C/c3ccccc3)[C@]3(C)C(C(C)=O)CC[C@]43O)C2)OC(C)C1OC1CC(OC)C(OC2CC(OC)C(OC3OC(C)C(OC4OC(CO)C(O)C(O)C4O)C(OC)C3O)C(C)O2)C(C)O1 (some centres not stated)		3.75% [at 12.4 µM]
CN(C)c1ccc2c(c1)OC(N)=C(C#N)C2c1cccc(C(F)(F)F)c1 (configuration not stated)	inactive	
Cc1cc(C(=O)Nc2cccc(C(=O)Nc3cccc(C(F)(F)F)c3)c2)on1	inactive	
CC(C)[C@H]1CC[C@@]2(O)COC(=O)[C@H]2[C@@H]1/C=C(\CO)C(=O)O	inactive	
CC(=O)O[C@@H]1[C@H](O)[C@@H](O[C@@H]2O[C@@H](C)[C@H](O[C@@H]3OC[C@@H](O)[C@H](O[C@@H]4OC[C@@H](O)[C@H](O)[C@H]4O)[C@H]3O)[C@@H](O[C@@H]3O[C@H](CO)[C@@H](O)[C@H](O)[C@H]3O)[C@H]2O)[C@H](OC(=O)[C@]23CCC(C)(C)C[C@H]2C2=CCC4[C@@]5(C)CC[C@H](O[C@@H]6O[C@H](C(=O)O)[C@@H](O)[C@H](O[C@@H]7OC[C@@H](O)[C@H](O)[C@H]7O)[C@H]6O[C@@H]6O[C@H](CO)[C@H](O)[C@H](O)[C@H]6O)[C@@](C)(C=O)C5CC[C@@]4(C)[C@]2(C)CC3)O[C@@H]1C (some centres not stated)		-6.59% [at 12.4 µM]
C1CCC[C@H]2CCCN3CC[C@@H](CCCCCC[C@@H]4CCCN5CC[C@@H](CC1)O[C@@H]45)O[C@@H]23		-0.14% [at 0.247 µM]
CC1OC(OC2C(OC3C(O[C@H]4CC[C@@]5(C)C(CC[C@]6(C)C5C(=O)C=C5C7CC(C)(C)CC(O)[C@]7(C)CC[C@]56C)C4(C)C)OC(C(=O)O)C(O)C3O)OCC(O)C2O)C(O)C(O)C1O (some centres not stated)	inactive	
OC[C@@]1(O)CO[C@@H](OC[C@H]2O[C@@H](Oc3c[nH]c4ccccc34)[C@H](O)[C@@H](O)[C@@H]2O)[C@@H]1O	inactive	
O=C(O)c1cc(-c2c(-c3ccccc3)nn3ccccc23)n[nH]c1=O	inactive	
CC(C)=CCC/C(C)=C/CO[C@@H]1O[C@H](CO)[C@@H](OC(=O)/C=C/c2ccc(O)cc2)[C@H](O[C@@H]2O[C@@H](C)[C@H](O)[C@@H](O)[C@H]2O)[C@H]1O	inactive	
CN(C)CCCCC(=O)Nc1ccc(NC(=S)NC(=O)c2ccc(C(C)(C)C)cc2)cc1	inactive	
C=C(C(=O)O)C1CCC2(C)CCC(O)C(=C)C2C1 (configuration not stated)	inactive	
CC(O)CO[C@@H]1O[C@H](CO)[C@@H](O)[C@H](O)[C@H]1O (some centres not stated)	inactive	
C=CC(C)(O)C(O)CC1C(C)(O)C(O)C(O)C2C(C)(C)CCCC21C (configuration not stated)	inactive	
COc1cc(N)c(Cl)cc1C(=O)NC[C@@H]1CCN2CCC[C@@H]12	inactive	
CCCOC(c1cc2nccc(C(=O)O)c2[nH]1)c1ccccc1Cl (configuration not stated)	inactive	
O=S(=O)(NCC1CC1)c1ccc(Nc2nccc(N3CCCc4cc(O)ccc43)n2)cc1	inactive	
C=C(F)c1sc(CNCCCNc2cc(=O)c3ccccc3[nH]2)c(C)c1Br	inactive	
COC(=O)C1(C)CCC2(C(=O)O)CCC3(C)C(=CCC4C5(C)CC(O)C(OC6OCC(O)C(O)C6O)C(C)(CO)C5CCC43C)C2C1 (configuration not stated)	inactive	
CC1(C)CC[C@]2(C(=O)OC3OC(CO)C(O)C(O)C3O)CC[C@]3(C)C(=CCC4[C@@]5(C)CC[C@H](OC6OC(C(=O)O)C(O)C(OC7OC(CO)C(O)C(O)C7O)C6O)C(C)(C)C5CC[C@]43C)C2C1 (some centres not stated)	inactive	
CNC12CC3C[C@@](C)(C1)C[C@](C)(C3)C2	inactive	
COc1cc(C(=O)OC[C@@]2(O)CO[C@@H](O[C@H]3[C@H](Oc4ccc(C(=O)O)cc4OC)O[C@H](CO)[C@@H](O)[C@@H]3O)[C@@H]2O)ccc1O	inactive	
CC1=CC(=O)C(=C(C)C)CC2C1CCC2(C)O (configuration not stated)	inactive	
